Experimental data reported in ChEMBL document CHEMBL3988442, “University of Dundee, Small-Polar-MMV Screening Library” (2021).

Columns and labels:
[1] = molecular target: T1, Aspartate--tRNA(Asp/Asn) ligase (Mycobacterium tuberculosis (strain ATCC 25618 / H37Rv)) (UniProt P9WFW3); test: Assay for Asp RNA synthetase-1 from Mycobacterium tuberculosis; assay type: functional; parameters: scale not given: direction of the effect not stated beside the values; settings: 30 µM; also: in the data most compounds retested in dose-response had high values
T1 sequence (whole entry): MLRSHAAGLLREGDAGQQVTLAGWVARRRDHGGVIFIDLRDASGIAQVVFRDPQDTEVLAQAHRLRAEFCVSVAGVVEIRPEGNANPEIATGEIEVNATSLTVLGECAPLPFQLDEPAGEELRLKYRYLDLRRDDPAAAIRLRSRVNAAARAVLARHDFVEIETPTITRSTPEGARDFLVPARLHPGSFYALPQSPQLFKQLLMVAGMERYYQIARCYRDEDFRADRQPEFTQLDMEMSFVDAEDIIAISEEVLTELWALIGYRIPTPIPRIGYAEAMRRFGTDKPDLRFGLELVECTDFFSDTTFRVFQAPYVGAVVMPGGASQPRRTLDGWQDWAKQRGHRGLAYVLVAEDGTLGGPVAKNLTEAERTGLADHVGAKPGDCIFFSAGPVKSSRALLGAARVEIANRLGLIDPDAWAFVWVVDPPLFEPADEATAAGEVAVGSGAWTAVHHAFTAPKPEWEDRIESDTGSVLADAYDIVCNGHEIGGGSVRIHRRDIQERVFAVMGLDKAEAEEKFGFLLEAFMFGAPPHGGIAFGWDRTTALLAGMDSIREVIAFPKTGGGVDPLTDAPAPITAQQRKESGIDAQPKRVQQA

[2] = molecular target: Shiga toxin 2 (Escherichia coli O157:H7) (UniProt P09385+P09386); test: E. coli 0.157:H7 Shiga Toxin SOP - stx2 screening assay; assay type: functional; parameters: scale not given: direction of the effect not stated beside the values; settings: 30 µM

| SMILES | Percent Effect [1] | Percent Effect [2] |
| --- | --- | --- |
| Cc1cc(C[C@@H]2COC[C@@H]2NC(=O)CN2CCCC2)on1 | 4.6% | -10.1% |
| Cc1nn(C)c(N(C)C)c1CNCC(O)COc1ccc(F)cc1 (centres undefined) | -7.16% | 8.48% |
| c1cnc(-c2cnc(N3CCSCC3)nc2C2CCCO2)cn1 (centres undefined) | 6.48% | 13.6% |
| CCCC(=O)N1CCC2(CC1)CC(NC(C)=O)c1ccccc1O2 (centres undefined) | -5.26% | -24.9% |
| CC(C)C(C(=O)N1CCC(Nc2cccnn2)CC1)n1cncn1 (centres undefined) | 0.434% | 12.4% |
| CC(NC(=O)NCc1cccnc1N1CCCCC1)c1nccs1 (centres undefined) | -6.16% | -7.44% |
| CN(C)C(=O)CN1CCC2(CCCN(Cc3cccn3C)C2)C1=O (centres undefined) | 2.49% | -13.9% |
| COc1ccc(CNC(=O)Nc2cccnc2N2CCCC2)cc1O | 0.235% | 10.6% |
| CN(CC1CC1)C(=O)CN(Cc1cccc(O)c1)C1CCC(O)CC1 (centres undefined) | -0.296% | 6.41% |
| O=c1c2cnc(N3CCCCC3)nc2ccn1-c1ccccc1 | -0.697% | -17.9% |
| COc1ccc(C)cc1C(C)NC(=O)NCCCn1cncn1 (centres undefined) | 2.78% | -12.9% |
| CC(O)CN1CCN(C(=O)c2ccc3c(c2)COC3)CC1 (centres undefined) | -4.85% | -19.4% |
| Cc1c[nH]cc1C(=O)N1CCN(Cc2nc(C(C)C)no2)CC1 | -3.47% | 9.19% |
| COC(=O)c1cccn1C1CCN(C(=O)c2cn[nH]c2C)CC1 | -3.31% | -8.31% |
| Cc1ncoc1C(=O)N1C[C@H]2CCC[C@@]2(COCC2CCOCC2)C1 | -1.27% | 3.67% |
| O=C(NCC1CCOC1)Nc1ccc(OCC(F)(F)F)nc1 (centres undefined) | -1.61% | -28.7% |
| O=C(NCCN1CCCCC1)c1ccoc1 | 2.52% | -21.3% |
| Cc1cnc(C(=O)N2CCc3ncnc(C)c3CC2)cn1 | 0.251% | -27.4% |
| O=C(NCCCn1cncn1)NCC(c1ccccc1)N1CCCC1 (centres undefined) | 0.0576% | -13% |
| CC(Cn1cccn1)NC(=O)NCc1cccs1 (centres undefined) | -7.69% | -7.84% |
| Cc1nnn2c1COCC(CNC(=O)c1ccc3[nH]ccc3c1)C2 (centres undefined) | 0.238% | -35.3% |
| O=C(CN1CC(n2cccn2)C1)NCCCc1ccccc1 | 0% | -22.1% |
| c1cnn(CC2CCCCN2Cc2cn3ccsc3n2)c1 (centres undefined) | 1.03% | -12.1% |
| COCCOc1ccc(NC(=O)N2CCCC2c2cc(C)no2)cn1 (centres undefined) | -5.36% | 25.9% |

| SMILES | Percent Effect [1] | Percent Effect [2] |
| --- | --- | --- |
| O=C(NCCNCC1CNc2ccnn2C1)c1ccc(F)cc1 (centres undefined) | -3.94% | -25.2% |
| COc1ccc(-c2nnc(SC(C)C(=O)NC3CC3)[nH]2)c(OC)c1 (centres undefined) | 2.19% | 7.63% |
| O=C(Cn1ccnc1)N1C[C@@H]2CC[C@H](Oc3ccccc3)[C@@H]2C1 | 5.52% | 2.5% |
| O=C(NCC(F)(F)F)C1CSCN1S(=O)(=O)c1ccc(F)cc1 (centres undefined) | -3.86% | -29.9% |
| O=C(Cn1cnc(NC(=O)CC2CCCC2)n1)NCc1ccccc1 | -1.37% | 12.3% |
| O=C(c1ccnnc1)N1CCN2C[C@H](Oc3cccc(F)c3)C[C@H]2C1 | -0.611% | -1.95% |
| COCC(=O)N1Cc2cnc(Cc3ccc(OC)cc3)nc2C1 | 2.73% | -8.2% |
| COCCCC1CCCN(C(=O)CCc2cc(O)no2)C1 (centres undefined) | -7.41% | -0.726% |
| Cc1cccc(Cn2ccc(NS(C)(=O)=O)n2)c1 | 6.96% | -21.6% |
| CC(C)CN1CCC2(CCN(C(=O)c3ccc(F)cc3)CC2)C1=O | -3.41% | -8.12% |
| CC(O)CN1CCN(Cc2cccc(C(=O)N(C)C)c2)CC1 (centres undefined) | -6.5% | -1.9% |
| COc1ncc(C2CC(=O)NCc3nc4ccccn4c32)cn1 (centres undefined) | -1.4% | 15% |
| Cn1cccc1C(=O)N1CCc2ncnc(N3CCCC3)c2CC1 | -0.927% | -8.7% |
| COCC(=O)N1CCN(Cc2coc(-c3cccc(F)c3)n2)CC1 | -1.18% | 16.9% |
| Cc1ccc(CN2CCC3(CC2)CC(c2cccnc2)CO3)s1 (centres undefined) | -2.49% | -7.07% |
| Cc1cc(-c2cnc(NC3CC3)nc2-c2ccc(C)o2)on1 | -2.52% | 0.454% |
| COc1ccc2c(ccn2CCC(=O)O)c1 | -2.82% | -49% |
| O=C(NCCc1coc(-c2ccc(F)cc2)n1)NC1CCC(O)CC1 (centres undefined) | -3.81% | -24.9% |
| Cc1cnc(CN(Cc2ccccc2)CC(O)c2cccs2)cn1 (centres undefined) | -1.43% | -15.5% |
| O=C(Nc1cccnc1)[C@H]1CO[C@H]2CCN(c3ncc(F)cn3)C[C@H]2C1 | 0.524% | -22.2% |
| CN(Cc1ccc(C#N)cc1)Cc1noc(C(C)(C)C)n1 | -2.67% | -19% |
| COC(CNC(=O)N1CCC(n2cncn2)CC1)c1ccccc1 (centres undefined) | -3.54% | 7.26% |
| COCC1CC2(CCN(C(=O)c3cc(C)oc3C)CC2)CN1C(C)C (centres undefined) | -2.27% | -25.7% |
